High-throughput results (PubChem)
Polio RdRp inh: inhibitors of poliovirus RNA polymerase binding and polymerization | poliovirus polymerase elongation, fluorescence polarization; active compounds read low | AID 588519 | 150,000 compounds, 0.66% hits | % elongation, % (compound at 16.7 µg/mL) | P03300; in the data active = % elongation below about 90%
Target sequence (P03300 1749-2209 limits assumed): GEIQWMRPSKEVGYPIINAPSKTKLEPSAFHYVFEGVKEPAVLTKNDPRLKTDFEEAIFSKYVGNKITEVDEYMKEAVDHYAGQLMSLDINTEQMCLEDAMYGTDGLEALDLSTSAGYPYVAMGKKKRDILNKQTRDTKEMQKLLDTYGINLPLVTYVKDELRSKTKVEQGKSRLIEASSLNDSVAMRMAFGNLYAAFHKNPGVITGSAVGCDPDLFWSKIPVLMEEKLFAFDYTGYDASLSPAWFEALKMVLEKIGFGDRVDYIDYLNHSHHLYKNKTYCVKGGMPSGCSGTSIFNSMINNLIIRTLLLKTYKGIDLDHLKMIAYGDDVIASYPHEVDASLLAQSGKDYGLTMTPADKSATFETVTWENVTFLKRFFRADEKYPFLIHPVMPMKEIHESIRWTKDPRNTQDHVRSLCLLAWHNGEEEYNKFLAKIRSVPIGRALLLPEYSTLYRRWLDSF
AID504770: E. coli YBA685 growth inhibition, screen for V. cholerae RctB inhibitors; AID 504770; z-score (no concentration beside the values); E. coli YBA685 rctB-dependent plasmid, OD600 growth, 3 h; active compounds read low; 130,000 compounds, 0.27% hits; in the data active = z-score below about -2, passing the limit was not always enough
MbtI inh: MbtI salicylate synthase inhibition; P9WFX0; purified MbtI enzyme, fluorescence intensity read-out; inhibition, % (concentration not given with the values); 100,000 compounds, 0.89% hits; AID 493033; in the data active = inhibition mostly above about 56%, no sharp cut-off; inactive = mostly below about 77%
MenB inh: inhibitors of Mycobacterium tuberculosis MenB enzyme; 100,000 compounds, 0.43% hits; inhibition, % (no concentration beside the values); MenB enzyme assay, absorbance read-out; AID 540299; P9WNP5; in the data active = inhibition above about 21%, passing the limit was not always enough
* = called active by the depositor; i = inactive; . = not tested or not shown; ! = not confirmed by another sample. Most compounds without a hit are left out; they make up all but 1.4% or so of the library.

SMILES	Polio RdRp inh	AID504770	MbtI inh	MenB inh
COc1ccc(C(=O)CSc2nnc(-c3ccco3)c(-c3ccco3)n2)cc1	98	0.75	54	30*
CCOc1ccc2c(c1)SC1=NS(=O)(=O)CCN12	.	-0.5	.	.
O=C(Oc1cc(Cl)cc(Cl)c1)c1ccno1	.	-2.5*	.	.
COc1ccccc1CNC(=O)c1cnc(SC)nc1C	115	.	.	.
On1ccccc1=S	97	-5.3*	92*	12
Nc1cccc2c1C(=O)N(C(=O)c1ccc3c(c1)S(=O)(=O)N=C1CCCCCN13)C2=O	58*	-0.05	-1	-32
CCOc1ccc(C(=O)CSc2nnc(-c3ccco3)c(-c3ccco3)n2)cc1NC(=O)CC	100	1.5	94*	62*
C#CCN1C(=O)C2C(C(=O)NC)C3C=CC2(O3)C1C(=O)NCc1ccc(OC)cc1 (stereo not drawn)	101	0.7	-1	54*
CCCc1ccc(OCC(=O)Nc2scc(-c3cccs3)c2C(=O)OC)cc1	74*	.	.	.
Cn1c(=O)[nH]c(=O)c2c1nc1n2CCCN1c1ccccc1	101	-0.65	-12	36*
COc1ccc(OC)c(NC(=S)NCCN2CCOCC2)c1	102	0.2	26	-4
COc1ccc(-c2cc(-c3ccccc3)c(C#N)c(SCC(O)CS(=O)(=O)Cc3ccccc3)n2)cc1 (stereo not drawn)	108	.	.	.
O=S1(=O)CCC(N/N=C/c2ccccc2O)C1 (stereo not drawn)	20*	-0.55	-2	-28
Cc1cc(=S)[nH]c2ccccc12	104	1	61*	-40
CN(Cc1ccccc1)C(=O)c1ccccc1NC(=O)C1CC1	99	0.15	-11	2
COc1cc(/C=C2/SC(=S)N(NC(C)=O)C2=O)ccc1O	155	-0.2	.	i
O=C(O)c1cn(C2CC2)c2cc(N3CCNCC3)c(F)cc2c1=O	100	-3.4*	104	4
CCC(C)CCCCC(=O)NC(CCN)C(=O)NC(C(=O)NC(CCN)C(=O)NC1CCNC(=O)C(C(C)O)NC(=O)C(CCN)NC(=O)C(CCN)NC(=O)C(CC(C)C)NC(=O)C(Cc2ccccc2)NC(=O)C(CCN)NC1=O)C(C)O (stereo not drawn)	99	-5.2*	-13	-12
CC(C)(C)NCC(=O)Nc1ccc(F)cc1Cl	101	-0.7	0	-5
Cc1cccc(C)c1Nc1c(-c2ccccc2F)nc2cccc(C)n12	88*	.	.	.
CN(C)C(=S)Nc1ccccc1OC(F)F	98	-0.95	88*	-14
O=c1[nH]c2ccc(NCc3ccc(-c4cccc(Cl)c4)o3)cc2[nH]1	103	.	.	.
O=C1CN(/N=C/c2ccc(-c3ccc([N+](=O)[O-])cc3)o2)C(=O)N1	100	.	17	-4
C=CCN1C(=O)CS/C1=C(\C#N)S(=O)(=O)c1ccc(C)cc1	98	-2.9*	1	-69
Cc1ccc(C2=Nn3c(nnc3C3CCCCC3)SC2C)cc1 (stereo not drawn)	96	0.9	50	-25
SMILES	Polio RdRp inh	AID504770	MbtI inh	MenB inh
O=C1C2ON(c3ccc(Br)cc3)C(c3cccnc3)C2C(=O)N1C1CCCCC1 (stereo not drawn)	.	-1.3	.	.
CCc1ccc(-c2cc(C(=O)Nc3ccc(S(=O)(=O)NC(C)=O)cc3)c3ccccc3n2)cc1	.	1.6	.	.
COC(=O)c1ccc(/C=C/C(=O)OCC#N)cc1	88*	0.4	1	3
N=c1scc(-c2ccc(Cl)cc2)n1-c1ccccc1F	.	-0.6	.	.
c1ccc(CNCCc2c[nH]c3ccccc23)cc1	.	0.95	-2	.
O=C1NC(=O)C(=Cc2ccc(N3CCCC3)o2)C(=O)N1	126	-0.55	17	-142
CCC(=O)Nc1nc(C)c(-c2csc(Nc3ccc(S(N)(=O)=O)cc3)n2)s1	102	1.9	35	9
NNc1nc2ccccc2[nH]c1=S	107	-3.2*	63	i
COc1ccc(/C=C2/C(=O)N(C)c3ccccc32)cc1	100	0.25	17	-64
CC(=O)Oc1ccc(OC(C)=O)c(C2=C3C(=O)N(CCc4c[nH]c5ccccc45)CC(=O)N3CCC2)c1	104	0.3	100*	12
COc1ccc(OCCCn2c(=O)oc3ccccc32)cc1	101	-1.6	3	5
N#Cc1cc(Cl)ccc1Nc1ncnc(N)n1	.	-2.4*	.	.
CCC(=O)C1=C(c2ccc(F)cc2)N(C(=O)CC)n2cnnc2S1	86*	.	.	.
CCN1C(=O)C(=Cc2ccc(OC(F)F)cc2)C(=O)N(CC)C1=S	101	0.6	54*	-85
Cc1sc2nc[nH]c(=S)c2c1C	100	-0.8	57*!	-65
CCCN1C(=O)/C(=c2\sc3nc(-c4ccccc4)nn3c2=O)c2ccccc21	102	-0.4	1	17
CC(C)NS(=O)(=O)c1ccc(OCC(=O)NCc2ccco2)cc1	.	-0.7	-12	.
COc1cccc(OC)c1C(=O)N(C(=O)c1c(OC)cccc1OC)c1oc(-c2ccco2)c(-c2ccco2)c1C#N	103	1.1	17	12
CSc1cccc(NC(=S)N(C)C)c1	99	-1.1	74*	-57
CCN(CC)CCNC(=O)c1cc2c(-c3cccc(OC)c3)nn(C)c2s1	83*	.	.	.
Nc1cc(-c2ccccc2)c2ccccc2n1	102	-2.2*	.	-15
CCOC(=O)CCN1C(=O)c2ccccc2C1=O	107	1.3	-1	1
COc1ccc(/C=N/C2=NNC(c3ccc(OC)cc3)=CS2)cc1	.	-1	.	.
O=C(CN1C(=O)/C(=C\c2cccc(Cl)c2)Oc2ccccc21)NCC1COc2ccccc2O1 (stereo not drawn)	102	1.5	i	-2
CCOc1ccccc1C(=O)Nc1ccccc1	102	-0.9	-6	-9
SMILES	Polio RdRp inh	AID504770	MbtI inh	MenB inh
O=C(COC(=O)CSc1n[nH]c(-c2ccccc2)n1)NC1CCCCC1	84*	0.9	.	11
N#Cc1cccc(N2C(=O)C=CC2=O)c1	.	-2.8*	.	.
O=C(Cn1[nH]c(=O)c2ccccc2c1=O)N1CCSC1=NCc1ccccc1	90*	-0.1	-19	2
Cc1oc2c(c1C(=O)O)C(=O)c1ccccc1C2=O	66*	2.4	-3	-13
O=C(CCCSc1cccc[n+]1[O-])c1ccc(F)cc1	103	0.15	99*	-14
O=C1CSC(=S)N1/N=C/c1cc(Br)cc(Br)c1O	90*	-0.4	49	-25
O=C(O)/C=C/C(=O)c1ccc(F)cc1	43*	-2	74*	.
Cc1cc(Oc2ccccc2)nc(SCc2ccccc2)n1	104	-0.25	1	-7
CCOC(=O)N1CCN(C(=O)c2ccc3c(c2)NC(=O)/C(=C/c2ccccc2)S3)CC1	101	-1.3	-9	0
c1ccc(-c2nnc3n2N=C(c2cccs2)CS3)cc1	105	0	-10	-4
CCn1c(SCC(=O)Nc2ccc(C)c(C)c2)nnc1-c1nonc1NC(C)=O	113	.	.	.
CCOC(=O)c1ccc(NC(=O)CCc2c(C)nc3c(-c4ccc(F)cc4)c(C)nn3c2C)cc1	104	.	.	.
CCCC(=O)c1cc(F)c(N2CCN(C)CC2)cc1C	103	0.2	.	5
COc1ccc(CN(CC(=O)NC2CCCC2)C(=O)Cn2nnc(-c3ccc(OC)cc3)n2)cc1	102	0.75	2	33*
CCc1ccc(NC(=O)C(C)n2nnc3sc(-c4ccccc4)cc3c2=O)cc1 (stereo not drawn)	79*	.	.	.
Cc1[nH]c(=S)sc1CC(=O)NC1CCCCC1C (stereo not drawn)	98	1.7	84*	-2
